gsp antag: antagonists of gsp mutant (McCune-Albright syndrome). gsp-mutant cells, cAMP HTRF, 30 min. Potency, µM (doses to about 76.9 µM), without a hit: at the highest dose activity change, negative = inhibition, hits mostly inhibitors. 0.4% of 340,000 active; calls by dose curve; cell line not stated here;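 note: intracellular cAMP measured with PDE inhibitor Ro 20-1724 present during compound exposure; potency is the fitted concentration of half-maximal effect; % is set by controls: 0 for no effect and ±100 for the full control effect; nearly all actives have a fitted effect of over 65% in size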
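HTRF cAMP measurement after 30 min RT detection following 30 min, 37C compound treatment alongside […] (added as 300 uM solution) in G418-selected cells seeded at 2000/well and grown 16–24 h.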
pAkt inh: blocks phosphorylation of Akt; Neuro2A IGF-stimulated pAkt S473 HTRF, 20 min; stronger effect = lower value; activity change, % for hits at 50 µM; 0.32% of 360,000 active; AID 651550; in the data active = activity change below about -80%; inconclusive = mostly about -51% to -80%; note: % is set by controls: 0 for no effect and ±100 for the full control effect
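Neuro2A cells in DMEM with 0.5% FBS, overnight at 37 deg C, given compound at single 50 µM final, then IGF (6 nM final) for 20 min at 37 deg C. Lysed; phospho-Akt Ser473 by HTRF after 24 h, 665/615 ratio.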
ClpP mod: qHTS Assay for Activators of ClpP; purified B. subtilis ClpP, FRET peptide cleavage, 20 min; Potency, µM (series often up to 57.5 µM), for inactives: top-dose activity change, negative = active; 1.9% of 340,000 active; AID 651965, 2013; active = well fitted falling curve with a large enough effect; inconclusive = small, poorly fitted or top-dose-only effect; inactive = no such curve, though single readings can be large or run the other way; note: potency is the fitted concentration of half-maximal effect; the source files actives as falling curves though it sought activators and does not explain the sign; nearly all actives have a fitted effect of over 65% in size
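Buffer: 100 mM Tris/HCl pH8, 100 mM KCl, 0.05% low protease BSA, 2.5% glycerol, 0.01% Tween-20. ClpP 10 microg/mL final; 20 min RT; delta FRET normalized to ADEP and DMSO controls.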
RXFP1 antagonist: antagonists of human relaxin receptor RXFP1 | Q9HBX9 | HEK293-RXFP1, relaxin-stimulated cAMP HTRF, 30 min; stronger effect = lower value | activity change, negative = inhibition, % at 57.5 µM | 0.59% of 350,000 active;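 active = activity change of -60% or lower, but not beyond a set lower limit; inconclusive = change between -60% and -40%, or beyond the set limit; inactive = change above -40%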; note: % is set by controls: 0 for no effect and ±100 for the full control effect
Target sequence (Q9HBX9 whole entry, looked up): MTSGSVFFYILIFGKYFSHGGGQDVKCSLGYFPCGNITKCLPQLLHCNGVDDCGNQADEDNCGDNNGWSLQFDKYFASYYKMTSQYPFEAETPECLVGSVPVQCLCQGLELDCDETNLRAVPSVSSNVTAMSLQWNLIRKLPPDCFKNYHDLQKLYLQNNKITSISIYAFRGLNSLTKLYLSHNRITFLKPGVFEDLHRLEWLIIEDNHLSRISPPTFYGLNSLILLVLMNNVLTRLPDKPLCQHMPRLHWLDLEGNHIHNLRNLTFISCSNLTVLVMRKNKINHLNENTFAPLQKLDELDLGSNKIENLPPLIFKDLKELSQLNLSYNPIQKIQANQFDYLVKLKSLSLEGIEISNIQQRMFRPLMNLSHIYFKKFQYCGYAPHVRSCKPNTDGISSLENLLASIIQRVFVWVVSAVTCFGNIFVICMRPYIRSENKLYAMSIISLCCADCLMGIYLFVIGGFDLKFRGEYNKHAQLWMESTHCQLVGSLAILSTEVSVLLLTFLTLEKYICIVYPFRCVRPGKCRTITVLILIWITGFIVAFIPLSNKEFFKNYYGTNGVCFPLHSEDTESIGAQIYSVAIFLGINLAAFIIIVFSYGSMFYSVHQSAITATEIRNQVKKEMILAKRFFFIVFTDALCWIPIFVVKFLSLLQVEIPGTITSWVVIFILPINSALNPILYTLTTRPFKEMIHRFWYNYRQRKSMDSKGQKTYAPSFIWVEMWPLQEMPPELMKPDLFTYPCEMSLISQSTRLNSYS
gsp agonist: agonists of gsp mutant (McCune-Albright syndrome); 0.13% of 340,000 active; Potency, µM (highest dose often 76.9 µM), inactives show at the highest dose activation (cAMP increase), actives largely listed as activators; gsp mutant cells, cAMP HTRF, 30 min; active = well fitted activation curve with a large enough effect; inconclusive = small, poorly fitted or top-dose-only effect, or another doubt; inactive = no such curve, though single readings can be large or run the other way; cell line not stated here;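 note: phosphodiesterase inhibitor Ro 20-1724 added with compounds to block cAMP breakdown; potency is the fitted concentration of half-maximal effect; nearly all actives have a fitted effect of over 60% in size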
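Cells in DMEM/10% FBS with G418 were pretreated with compounds in DMSO plus […] (300 uM stock) for 30 min at 37C. cAMP was measured by HTRF (cAMP-d2 plus anti-cAMP antibody-K) after 30 min at room temperature.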
RXFP1 agonist: RXFP1 (human) receptor agonism; Q9HBX9; Potency, µM (titrated, usually from 57.5 µM), for the others: top-dose activation, actives largely listed as activators; AID 2676; HEK293T-RXFP1 cAMP TR-FRET, 30 min; response scale: percent of porcine relaxin response, buffer zero; 0.3% of 370,000 active; active = well fitted activation curve with a large enough effect; inconclusive = small, poorly fitted or top-dose-only effect; note: potency is the fitted concentration of half-maximal effect; % is set by controls: 0 for no effect and ±100 for the full control effect; nearly all actives have a fitted effect of over 60% in size
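cAMP rise read by TR-FRET after 30 min, 37C compound exposure (up to 58 uM) in RXFP1-transfected HEK293 cells with Ro 20174 present. EC50 from Hill-equation fits, with 29 nM porcine relaxin as 100% and buffer as basal.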
Starred values were filed as active, the others as inactive; i = inactive; ? = inconclusive; . = no result shown; ! = a repeat was not active; [ ] = remark or other dose. Only some compounds are listed: those with a hit (about 2.7% of all), similar ones and a draw of the others.

SMILES	gsp antag	pAkt inh	ClpP mod	RXFP1 antagonist	gsp agonist	RXFP1 agonist
C=CCSc1nnc2c(n1)OC(c1cccnc1)Nc1ccccc1-2 (configuration not stated)	-5.4%	i	-3.8%	6.2	0.0%	0.9%
COc1ccc(C(=O)COC(=O)c2ccc(Cl)nc2)cc1OC	0.0%	i	22.4µM*	-3.0	-0.1%[15.4 µM]	0.1%
CCCN(CCC)S(=O)(=O)c1ccc(C(=O)OCCN2C(=O)c3cccc4c(N5CCOCC5)ccc(c34)C2=O)cc1	1.0%	i	22.4µM*	5.3	6.0%	1.6%
O=C(CN1CCC(n2nnc3cc(F)ccc32)CC1)Nc1ccc2c(c1)CCC2	-2.3%	i	14.1µM*	-10.0	-35.4%	1.3%
CCC(C)Sc1cccc(-c2nc3ccc(C)cn3c2NCc2ccccc2)c1 (configuration not stated)	?	i	4.4%	.	.	13.2%
CCOc1cc(Cn2c(-c3ccc(O)c(OCC)c3)nc3ccccc32)ccc1O	.	.	10µM*	-4.3	.	0.1%
Cc1ccc(-c2nc(C(=O)NC3CCCCCC3)no2)cc1	2.8%	i	-0.2%	-61.5*	-3.3%	.
Cc1ccc(CNC(=O)Cn2c(=O)n(-c3ccc(Cl)cc3)c(=O)c3c(C)c(C)sc32)cc1	.	.	-1.8%	-8.0	.	-1.4%
CC(=O)Nc1cccc(C(=O)NCc2ccc3c(c2)CCN3C(=O)c2ccc(F)cc2)c1	.	.	-0.2%	-30.7	.	1.0%
CC1(C(=O)NS(=O)(=O)c2ccc(C#N)cc2)CCN1C(=O)Cc1cc(F)ccc1F (configuration not stated)	.	i	-0.4%	.	.	.
COC(=O)C1=C(C)NC(C)=C(C(=O)OCCN(C)Cc2ccccc2)C1c1cccc([N+](=O)[O-])c1 (configuration not stated)	24.8%	i	-1.8%	-76.0*	.	-0.8%
CNC(=O)c1c(NC(=O)c2ccco2)sc(C)c1C	2.6%	i	-5.9%	-88.4*	-10.3%[15.4 µM]	-0.8%
COc1cc2cc(CN(Cc3nnnn3C3CCCC3)C3CCCC3)c(=O)[nH]c2cc1OC	.	.	.	.	.	2.7%
CCn1c(/C=C/c2ccc(O)c(O)c2)nc2ccccc2c1=O	-20.9%	i	-2.6%	-16.5	-11.1%	0.3%
CCOc1ccc(OC(=O)c2cccc(S(=O)(=O)N3CCN(C)CC3)c2)cc1	0.7%	i	31.6µM*	1.9	2.8%[15.4 µM]	-3.1%
O=C(c1ccoc1)N1CCN(c2cc(-c3cccc(F)c3)nc3cc(-c4cccc(Cl)c4)nn23)CC1	.	i	4.5%	12.1	20.2%	.
COC(=O)C1=CN(C(C)C)C=C(C(=O)OC)C1c1cc2c(cc1Br)OCO2	0.4%	i	31.6µM*	9.2	11.6%	13.2%
c1ccc2sc(-n3cc(C4CCCCC4)nn3)nc2c1	.	i	-0.9%	.	.	.
COc1ccc2nc(Nc3nc4cc5c(cc4s3)OCO5)sc2c1	2.5%	i	12.6µM*	8.9	24.5%	2.4%
COCC(=O)N(Cc1cc2cc(OC)ccc2[nH]c1=O)c1ccccc1OC	-12.4%	i	28.2µM*	-5.3	-31.4%	-0.1%
CC(C)(C)n1nnnc1CN1CCN(C2CCCC2)CC1	4.4%	-102.6%*	1.4%	4.0	-2.9%	-1.0%
COc1ccccc1CCC(=O)OCC(=O)c1c(N)n(CC(C)C)c(=O)n(C)c1=O	-45.6%	i	-1.4%	-20.1	-24.8%	0.4%
Cc1ccc(C(=O)Nc2sc(C(=O)N(C)C)c(C)c2C#N)cc1	9.5%	i	0.1%	-7.3	-1.0%[15.4 µM]	2.7%
Oc1ccccc1/C=N/n1c(COc2ccccc2)n[nH]c1=S	-21.9%	i	35.5µM*	-13.0	12.9%[15.4 µM]	3.3%
O=C(Nc1ccc2c(c1)C(=O)N(CC1CCCO1)C2=O)c1cccc(Br)c1 (configuration not stated)	?	.	31.6µM*	-5.9	-19.6%	2.6%
SMILES	gsp antag	pAkt inh	ClpP mod	RXFP1 antagonist	gsp agonist	RXFP1 agonist
COc1cc(OC)c(C(=O)N2CCN(c3ccccn3)CC2)cc1OC	1.0%	i	?	-3.2	3.2%	0.3%
Cc1cccc(C(=O)O[C@@H]2[C@H](Cc3ccccc3)NS(=O)(=O)[C@H]3C[C@@H]4C=C[C@]23O4)c1	-5.1%	i	0.8%	.	.	0.7%
CC(=O)Oc1ccc(C(=O)Nc2ccc3c(c2)C(=O)N(CCC(=O)O)C3=O)cc1	0.3%	i	28.2µM*	2.3	9.4%	0.8%
C=CCOc1ccc(C2C(C(=O)c3cccs3)=C(O)C(=O)N2c2nnc(C)s2)cc1 (configuration not stated)	25.5%	i	-0.2%	-11.5	31.6µM*	.
Brc1cc(Br)c2nc(-c3ccc(N4CCOCC4)cc3)ccc2c1	11.2µM*	i	-2.0%	7.0	?	?
Cc1cc(C)n(C(=O)CCC2COc3ccccc3O2)n1 (configuration not stated)	6.4%	i	-3.1%	-4.5	0.2%	0.6%
COc1cccc2[nH]c3c(N4CCCCC4)ncnc3c12	-12.4%	i	28.2µM*	-11.7	20.9%	1.3%
N#CCSc1n[nH]c2nc3c(c(=O)n12)C1(CCCC1)Cc1ccccc1-3	-20.0%	i	15.8µM*	-7.3	6.7%	0.1%
COc1ccc(C(c2nnnn2C2CCCC2)N2CCC(C)CC2)c(OC)c1 (configuration not stated)	-0.7%	i	17.8µM*	-18.0	-5.0%	0.4%
O=C(N/N=C/c1cccc(C(F)(F)F)c1)c1cc2c(s1)-c1ccccc1CC2	-7.8%	i	?	-5.5	2.3%	3.3%
Cc1cc(C)n(Cc2ccc(C(=O)NCc3ccco3)o2)n1	-1.1%	i	-2.3%	-22.3	-27.0%	-0.1%
Cc1ccc(S(=O)(=O)Nc2cc3c(C(=O)OCc4ccccc4)c(C)oc3c3ccccc23)c(C)c1	.	.	-2.4%	0.0	.	3.9%
Cc1ccc(S(=O)(=O)CC(=O)N(CCCN2CCOCC2)c2nc3c(F)cccc3s2)cc1	-18.9%	i	.	?	6.7%[15.4 µM]	0.8%
CCOCCCNC(=O)CSCc1nc(-c2ccc(SC)cc2)oc1C	-2.5%	i	3.3%	-5.7	?	6.4%
Nc1nnc(-c2cc3ccccc3oc2=O)s1	3.2%	i	25.1µM*	-5.6	?	15.0%
COc1ccc(-c2[nH]c(-c3ccc(C)cc3)nc2SCC(=O)NCC2CCCO2)cc1 (configuration not stated)	.	.	?	?	.	0.4%
CCc1ccc(-n2nc3ccc(NC(=O)c4ccc(C#N)cc4F)cc3n2)cc1	.	.	2.8%	.	.	2.0%
CCOC(=O)c1cnc(NCc2ccccc2OC)c2ccccc12	.	.	4.3%	0.5	.	3.4%

Source: PubChem
